PubChem BioAssay AID489012 (National Center for Advancing Translational Sciences (NCATS), 2010)
Inconclusive results are not listed. A call without a number means that no potency is given here. Activity calls are given as the source filed them. The call rests on the fitted dose curve; in most records, active means well fitted activation curve with a large enough effect; inconclusive means small, poorly fitted or top-dose-only effect; inactive means no such curve, though single readings can be large or run the other way.

Molecular target: Relaxin receptor 1 (Homo sapiens) (UniProt Q9HBX9)
Sequence (Q9HBX9 whole entry, looked up): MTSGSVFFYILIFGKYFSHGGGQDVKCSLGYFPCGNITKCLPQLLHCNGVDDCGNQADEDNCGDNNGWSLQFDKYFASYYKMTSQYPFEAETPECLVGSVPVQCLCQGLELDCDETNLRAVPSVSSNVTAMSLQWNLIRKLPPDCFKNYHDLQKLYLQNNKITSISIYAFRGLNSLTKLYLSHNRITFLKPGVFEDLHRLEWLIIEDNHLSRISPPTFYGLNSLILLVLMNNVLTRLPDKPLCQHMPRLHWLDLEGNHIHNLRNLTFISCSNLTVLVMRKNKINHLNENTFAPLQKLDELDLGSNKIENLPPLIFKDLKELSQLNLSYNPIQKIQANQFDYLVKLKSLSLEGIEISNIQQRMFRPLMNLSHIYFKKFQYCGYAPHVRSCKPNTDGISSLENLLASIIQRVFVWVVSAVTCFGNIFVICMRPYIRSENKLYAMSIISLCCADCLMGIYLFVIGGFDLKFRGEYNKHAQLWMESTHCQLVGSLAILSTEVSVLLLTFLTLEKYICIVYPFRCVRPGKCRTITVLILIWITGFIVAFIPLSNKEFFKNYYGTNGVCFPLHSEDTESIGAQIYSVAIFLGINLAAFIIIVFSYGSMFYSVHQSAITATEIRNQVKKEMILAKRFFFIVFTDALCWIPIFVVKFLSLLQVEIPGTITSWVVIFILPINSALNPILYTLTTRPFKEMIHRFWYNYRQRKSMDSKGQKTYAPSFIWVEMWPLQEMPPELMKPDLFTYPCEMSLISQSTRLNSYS
Test: qHTS Assay for Agonists of the Relaxin Receptor RXFP1: RXFP1 Hit Validation; further: nearly all actives have a fitted effect of over 65% in size;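 on activation: cAMP rise lowers the TR-FRET signal in lysed cells with PDE4 inhibitor present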
Potency means the concentration at half of the fitted maximal effect.

SMILES	Potency
C=CCNc1ncnc2c1ncn2C1OC(CO)C(O)C1O (stereo not given)	inactive
O=C(Nc1ccccc1C(=O)O)c1ccc(NC(=O)C2CC2)cc1	inactive
C=CCSc1nc2c(c(=O)[nH]1)C(C(C)C)C(C#N)=C(N)O2 (stereo not given)	27.5 µM (active)
O=C(Nc1ccccc1C(=O)NCc1ccc(Cl)cc1)c1ccco1	inactive
CCN(CC)S(=O)(=O)c1cccc(N=Nc2c(O)c3ccccc3oc2=O)c1	21.9 µM (active)
Cc1cc(C(=O)COC(=O)Cn2cnc3c2c(=O)n(C)c(=O)n3C)c(C)n1C	30.9 µM (active)
O=C(O)c1ccc(N=C2NC(=O)C(CO)(CO)S2)cc1	inactive
O=C(CSc1ccc2nnc(-c3ccncc3)n2n1)NCC1CCCO1 (stereo not given)	inactive
CCN(CC)S(=O)(=O)c1ccc(C)c(NC(=O)Cn2cnc3cc([N+](=O)[O-])ccc3c2=O)c1	38.9 µM (active)
Cc1ccccc1OCC(=O)Nc1sc(C(=O)Nc2cccc(C)c2C)c(C)c1C#N	6.15 µM (active)
Cc1cc(NC(=O)CSc2ncnc3c2cnn3-c2cccc(Cl)c2)no1	inactive
CCN(CC)c1ccc(S(=O)(=O)N2CCOCC2)cc1NC(=O)CSc1nncn1C	12.3 µM (active)
COc1ccccc1NC(=O)c1sc2nc3n(c(=O)c2c1C)CCC3	inactive
CCOC(=O)c1sc(NC(=O)CCc2ccc(OC)cc2)nc1C	15.4 µM (active)
Nc1cc2ccncc2c2ccccc12	inactive
O=C(Nc1ccccc1C(=O)N1CCN(c2ccccc2)CC1)c1ccco1	inactive
Cc1cc(C)nc(NS(=O)(=O)c2ccc(N3C(=O)c4ccccc4C3=O)cc2)n1	29.8 µM (active)
CN(C)c1ccc(C(=S)N2CCN(S(=O)(=O)c3ccccc3)CC2)cc1	inactive

SMILES	Potency
COC(=O)CCNC(=O)Cn1cnc2sc3c(c2c1=O)CCCC3	inactive
C=C[C@@]1(C)CC(=O)[C@]2(O)[C@@]3(C)[C@@H](O)CCC(C)(C)[C@@H]3[C@H](O)[C@H](OC(C)=O)[C@@]2(C)O1	0.0388 µM (active)
Nc1nnc(CC(=O)N/N=C/c2ccc(-c3ccc(Cl)cc3Cl)o2)s1	inactive
O=C(NCCOC(=O)c1ccc([N+](=O)[O-])cc1)c1cccnc1	inactive
CN(C)CCCn1c(SCC(=O)Nc2nc(-c3cccc(Br)c3)cs2)nc2ccccc2c1=O	inactive
Cc1ccc(CNC(=O)CCc2nnc3ccc(N4CCC5(CC4)OCCO5)nn23)cc1	inactive
COc1ccc(/C=C2/SC(=O)N(CCC(=O)Nc3ccc(C)cc3)C2=O)cc1OC	inactive
N#C/C(=C/c1ccc(OCc2ccccc2)cc1)C(=O)NC1CCCCC1	inactive
COc1cc(-c2nnc(SCC(=O)N(C)C3CCS(=O)(=O)C3)o2)cc(OC)c1OC (stereo not given)	inactive
CCNc1nc(NCC)nc(N(C)/N=C/c2ccco2)n1	inactive
Cc1ccc(C(=O)Nc2ccccc2C(N)=O)o1	inactive
CN(C)c1ccc(NC(=O)C2C3C=CC(C3)C2C(=O)O)cc1 (stereo not given)	inactive
CCOc1ccc2cc(C#N)c(SCC(=O)NC(C)CC)nc2c1 (stereo not given)	4.88 µM (active)
COC(=O)c1nc2ccc(N3CCOCC3)cc2c(C)c1C(=O)OC	34.6 µM (active)
CC(=O)c1sc(NC(=O)C(C)C)nc1C	15.4 µM (active)
COc1ccc(CNC(=O)CN2C(=O)NC(C)(c3cccc(Br)c3)C2=O)cc1 (stereo not given)	inactive
COC(=O)c1c(NC(=O)c2cccc(N3C(=O)CCC3=O)c2)sc2c1CCN(C(C)=O)C2	inactive
